FMDV antiviral = High Throughput Screening for Foot and Mouth Disease Virus Antivirals; FMDV antiviral cell-based qHTS; Potency, µM (titrated, usually from 57.9 µM), inactives show top-dose activity change, negative = inhibition, most hits filed as inhibitors; 410,000 tested, 1.2% active; AID 1159524, 2015; calls by dose curve; tested in HEK293T cells; further: read-out not given here; potency means the concentration at half of the fitted maximal effect; nearly all actives have a fitted effect of over 45% in size
Marburg entry inh = qHTS for inhibitors of binding or entry into cells for Marburg Virus; Marburg virus pseudotyped entry inhibition, cell reporter; Potency, µM (top dose mostly 37.8 µM), without a hit: top-dose activity change, negative = inhibition, hits mostly inhibitors; 300,000 tested, 1.8% active; calls by dose curve; tested in HEK293 cells; further: potency means the concentration at half of the fitted maximal effect
LASV entry inh = qHTS for Inhibitors of binding or entry into cells for Lassa Virus. Lassa virus pseudotype entry inhibition, cell reporter. Potency, µM (titrated, usually from 37.9 µM), for inactives: at the top dose activity change, negative = inhibition, actives largely listed as inhibitors. 300,000 tested, 1.2% active. AID 540256, 2011; calls by dose curve; tested in HEK293 cells; further: potency means the concentration at half of the fitted maximal effect; nearly all actives have a fitted effect of over 50% in size
Vaccinia Venus = qHTS for Stage-Specific Inhibitors of Vaccinia Orthopoxvirus: Venus Reporter Primary qHTS; 330,000 tested, 0.46% active; Potency, µM (doses to about 36.5 µM), for the others: top-dose activity change, negative = inhibition, most hits filed as inhibitors; Vaccinia virus Venus reporter expression, fluorescence; calls by dose curve; tested in A549 cells; further: potency means the concentration at half of the fitted maximal effect; nearly all actives have a fitted effect of over 30% in size
Vaccinia mCherry = qHTS for Stage-Specific Inhibitors of Vaccinia Orthopoxvirus: mCherry Reporter Primary qHTS | AID 720579, 2013 | 310,000 tested, 0.63% active | Vaccinia virus mCherry reporter infection, fluorescence | Potency, µM (highest dose often 36.5 µM), without a hit: top-dose activity change, negative = inhibition, usual class: inhibitors; calls by dose curve; tested in A549 cells; further: potency means the concentration at half of the fitted maximal effect; nearly all actives have a fitted effect of over 35% in size
HCMV inh = qHTS Assay for inhibitors of the human cytomegalovirus (HCMV); AID 1259415, 2018; HFF cells, HCMV-luciferase reporter, 72 h; active compounds read low; 410,000 tested, 4.5% active; activity change, negative = inhibition, % at 57.5 µM; in the data active means activity change below about -60%; inconclusive means no clear call, values can overlap the other calls; inactive means above about -39%
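Compounds were evaluated in HFFs infected with an HCMV luciferase reporter virus (MOI 1 PFU/cell). Luciferase in lysates collected 72 h post infection served as the replication measure.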
* marks the source's active call; other numbers are inactive results; ! = a repeat was not active; [ ] = remark or other dose. This is a sample that favours compounds with a hit; in the whole collection about 6.5% have one here. On the % scale 0 is the no-effect control and ±100 the full control effect.

Cc1cc(C)c2cc(CN(CCO)C(=O)Nc3ccc(Cl)cc3)c(=O)[nH]c2c1 was read as FMDV antiviral inconclusive, Marburg entry inh 11µM*, LASV entry inh inconclusive, Vaccinia Venus inconclusive and HCMV inh 3.
`O=C(O)CSc1ncnc2scc(-c3ccccc3)c12` gave FMDV antiviral -15%, Marburg entry inh -1%[46.1 µM], LASV entry inh 22%, Vaccinia Venus 1%, Vaccinia mCherry -3% and HCMV inh -14.
Screening Cc1ccc(C)c(N2C(=O)CC(Cc3ccc(Cl)cc3)C2=O)c1 (stereo not given) returned FMDV antiviral inconclusive, Marburg entry inh -1%, LASV entry inh -17%, Vaccinia Venus -9%, Vaccinia mCherry inactive and HCMV inh 17.
Screening CNNCc1ccc(C(=O)NC(C)C)cc1 returned FMDV antiviral -13%, Vaccinia Venus -13%, Vaccinia mCherry inactive and HCMV inh 38.
For COc1ccc(NC(=S)NCc2ccc(F)cc2)cc1 the results were FMDV antiviral 42% and HCMV inh -64*.
COc1ccc(Cl)cc1C(=O)Nc1ccc([N+](=O)[O-])cc1Cl was read as Vaccinia Venus -10% and Vaccinia mCherry -13%.
Screening C=C1C[C@H]2[C@@H]3CCc4cc(OC)ccc4[C@H]3CC[C@]12C returned FMDV antiviral -1%, Vaccinia Venus -20%, Vaccinia mCherry -12% and HCMV inh -69*.
`CN(c1ccccc1)S(=O)(=O)c1ccc(C(=O)NCC(c2ccco2)N2CCCCC2)cc1` (stereo not given) gave FMDV antiviral inconclusive and HCMV inh -63*.
Screening COc1ccc(-c2nc3cnc(N4CCN(C)CC4)nc3n(CCc3ccccc3)c2=O)cc1 returned FMDV antiviral -12%.
For O=C(CC1CC2CCC1C2)N1CCN(S(=O)(=O)c2ccc(C(F)(F)F)cc2)CC1 (stereo not given) the results were FMDV antiviral -15%, Vaccinia Venus -10%, Vaccinia mCherry -26% and HCMV inh -22.
`O=C(C#Cc1ccccc1)c1cccc([N+](=O)[O-])c1` gave FMDV antiviral 25µM*, Marburg entry inh 13µM*, LASV entry inh inconclusive, Vaccinia Venus -16%, Vaccinia mCherry inactive and HCMV inh -24.
Screening COc1cccc(CNC(=O)Cn2c(=O)c3cccn3c3ccccc32)c1 returned FMDV antiviral -11% and HCMV inh -66*.
`CCOc1ccc(S(=O)(=O)N(C(=O)c2ccncc2)c2ccc3oc(C)c(C(=O)OC)c3c2)cc1` gave FMDV antiviral -24%, Marburg entry inh 10µM*, LASV entry inh inconclusive, Vaccinia Venus -27%[7.34 µM], Vaccinia mCherry -25%[7.34 µM] and HCMV inh -79*.
Screening O=C(Nc1nc(-c2ccc(-c3ccccc3)cc2)cs1)C1=COCCO1 returned FMDV antiviral -5%, Marburg entry inh inconclusive, LASV entry inh -8%, Vaccinia Venus inconclusive, Vaccinia mCherry inconclusive and HCMV inh -64*.
Screening Cc1ccc(C)c(N2CCN(C(=O)CCc3c(C)nn(-c4ccc(N5CCCC5)nn4)c3C)CC2)c1 returned FMDV antiviral inconclusive, LASV entry inh inconclusive, Vaccinia Venus -23%, Vaccinia mCherry -26% and HCMV inh -63*.
Screening Cc1c(C(=O)OC2CCC(C)CC2)[nH]c2c1C(=O)CC(c1ccc(F)cc1)C2 (stereo not given) returned FMDV antiviral -3%, Marburg entry inh 4%[46.1 µM], LASV entry inh -22%[46.1 µM], Vaccinia Venus -24%[7.34 µM], Vaccinia mCherry -16%[7.34 µM] and HCMV inh -9.
Screening Oc1ccc(Cc2ccc(Cl)cc2)c(O)c1 returned FMDV antiviral -16%, Marburg entry inh -3%[46.1 µM], LASV entry inh -3%[46.1 µM], Vaccinia Venus -3%, Vaccinia mCherry inconclusive and HCMV inh -62*.
O=C1[C@H]2[C@H]3[C@H](O)[C@H](O)C/C(=N\OC[C@@H](O)COCc4ccco4)[C@H]3CC[C@H]2C(=O)N1C[C@@H]1CCCO1 was read as Marburg entry inh -1%[14.2 µM].
Screening Cc1ccc(/C(=N\O)c2oc3c(C)c4oc(=O)cc(C)c4cc3c2C)cc1 returned FMDV antiviral inconclusive, Marburg entry inh 2.9µM*, LASV entry inh 0.37µM*, Vaccinia Venus inconclusive, Vaccinia mCherry inconclusive and HCMV inh -2.
For O=C(/C=C/c1ccc([N+](=O)[O-])s1)N1CCCC1 the results were FMDV antiviral -7%, Vaccinia Venus 13µM*, Vaccinia mCherry inconclusive and HCMV inh -31.
For O=C1Nc2ccc(C(=O)c3ccco3)cc2/C1=C/c1cc(Cl)c(O)c(Cl)c1 the results were LASV entry inh 3.1µM*.
CCOC(=O)[C@@H](C)c1nc2ccccc2[nH]c1=O was read as Marburg entry inh 8%.
`Cc1ccc(-n2nc3c(=O)n(CC(=O)NCCc4ccccc4C)nc(C)c3c2C)cc1` gave FMDV antiviral inconclusive, Marburg entry inh inconclusive, LASV entry inh 0%[46.1 µM], Vaccinia Venus inconclusive, Vaccinia mCherry inconclusive and HCMV inh -73*.
Screening COc1ccccc1-c1cc(C(F)(F)F)nc(S(=O)(=O)CCCC(=O)Nc2cc(Br)ccc2O)n1 returned FMDV antiviral 18%, Marburg entry inh inconclusive, LASV entry inh 7%[46.1 µM], Vaccinia Venus -5%, Vaccinia mCherry -12% and HCMV inh 55.
`O=C(O)c1ccccc1N/N=C/c1cc(Br)cc(Br)c1O` gave FMDV antiviral -2%, Marburg entry inh 15µM*, LASV entry inh inconclusive, Vaccinia Venus -5%, Vaccinia mCherry -22% and HCMV inh 34.
For CCNC(=O)C1(C)CCCN(Cc2ccc(-c3ccccn3)cc2)C1 (stereo not given) the results were FMDV antiviral -16%, Vaccinia Venus -11%, Vaccinia mCherry 24% and HCMV inh -100*.
For COc1ccc(NC(=O)c2sc3nc4c(cc3c2N)CN(Cc2ccccc2)CC4)cc1 the results were FMDV antiviral -7%, Marburg entry inh inconclusive, LASV entry inh 5%[46.1 µM], Vaccinia Venus -3%, Vaccinia mCherry -7% and HCMV inh 3.

Screening data from PubChem BioAssay.
